Screening results from PubChem.
HT1080-NT tox – qHTS for induction of synthetic lethality in tumor cells producing 2HG: qHTS for the HT-1080-NT fibrosarcoma cell line; HT-1080-NT fibrosarcoma viability, CellTiter-Glo ATP luminescence, 48 h; Potency, µM (doses to about 46.1 µM), actives largely listed as cytotoxic; hit rate 1.6% among 360,000; AID 686970, 2013;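 note: NT is the 2HG producing partner of a matched IDH1 knockdown line; nearly all actives have a fitted effect of over 55% in size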
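Compounds were tested in concentration-response format on HT-1080-NT cells for 48 hours at 37 degrees C. Cell viability came from CellTiter-Glo luminescence; curves were classified by r2, response magnitude and activity.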
IL-1B inflam inh – qHTS for Inhibitors of Inflammasome Signaling: IL-1-beta AlphaLISA Primary Screen; hit rate 4.7% among 360,000; AID 743279, 2014; activity change, % at 57.5 µM; THP-1 LPS/ATP IL-1B secretion, AlphaLISA, 16 h; stronger effect = lower value; in the data active = activity change below about -50%; inconclusive = mostly about -30% to -49%
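Secreted IL-1B measured by AlphaLISA bead assay after 16 h compound exposure of THP-1 cells; compounds (final up to 57.5 uM) added 1 h before LPS (250 ng/mL) and ATP (1.25 mM) stimulation; lower signal means less secretion.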
TDP1 cell noCPT – qHTS for Inhibitors of human tyrosyl-DNA phosphodiesterase 1 (TDP1): qHTS in cells in absence of CPT. DT40 Tdp1-/- hTDP1 cells, no CPT, ATP luminescence, 48 h. Potency, µM (highest dose often 46.2 µM), usual class: inhibitors. hit rate 15% among 420,000. AID 686978, 2013; note: nearly all actives have a fitted effect of over 55% in size
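DT40 Tdp1-/-;hTDP1 cells, no CPT (DMSO vehicle only), 400 cells/well; compounds pin-transferred; ≥48 hr, 37 °C; CellTiter-Glo 30 min RT dark, luminescence read.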
HT1080 IDH1KD tx – qHTS for induction of synthetic lethality in tumor cells producing 2HG: qHTS for the HT-1080-IDH1KD cell line; HT-1080 IDH1 knockdown viability, ATP luminescence, 48 h; Potency, µM (series often up to 46.1 µM), actives largely listed as cytotoxic; hit rate 2% among 360,000
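CellTiter-Glo luminescence after 48 h compound exposure at 37 degrees C of IDH1-knockdown HT-1080 cells in 5% FBS RPMI. %Activity scaled between DMSO wells and cell-free media wells, with curves fitted and assigned curve classes.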
TDP1 cell CPT – qHTS for Inhibitors of human tyrosyl-DNA phosphodiesterase 1 (TDP1): qHTS in cells in presence of CPT. chicken DT40 Tdp1-/-;hTDP1 cells + 20 nM CPT, ATP luminescence, 48 h. Potency, µM (top dose mostly 46.2 µM), usual class: inhibitors. hit rate 12% among 420,000. AID 686979, 2013; note: nearly all actives have a fitted effect of over 55% in size
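Cell growth measured by CellTiter-Glo luminescence after a minimum 48 h, 37 C compound exposure with 20 nM CPT in Tdp1-knockout DT40 cells stably expressing hTDP1, seeded 400/well; qHTS titration format.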
ALOX12 inh – Primary qHTS assay for inhibitors of human arachidonate 12S-lipoxygenase (ALOX12): Round 2; Polyunsaturated fatty acid lipoxygenase ALOX12 (Homo sapiens), P18054; purified 12hLO, xylenol orange hydroperoxide absorbance; Potency, µM (titrated, usually from 108 µM), hits mostly inhibitors; hit rate 1.1% among 580,000
Target sequence (P18054 whole entry, looked up): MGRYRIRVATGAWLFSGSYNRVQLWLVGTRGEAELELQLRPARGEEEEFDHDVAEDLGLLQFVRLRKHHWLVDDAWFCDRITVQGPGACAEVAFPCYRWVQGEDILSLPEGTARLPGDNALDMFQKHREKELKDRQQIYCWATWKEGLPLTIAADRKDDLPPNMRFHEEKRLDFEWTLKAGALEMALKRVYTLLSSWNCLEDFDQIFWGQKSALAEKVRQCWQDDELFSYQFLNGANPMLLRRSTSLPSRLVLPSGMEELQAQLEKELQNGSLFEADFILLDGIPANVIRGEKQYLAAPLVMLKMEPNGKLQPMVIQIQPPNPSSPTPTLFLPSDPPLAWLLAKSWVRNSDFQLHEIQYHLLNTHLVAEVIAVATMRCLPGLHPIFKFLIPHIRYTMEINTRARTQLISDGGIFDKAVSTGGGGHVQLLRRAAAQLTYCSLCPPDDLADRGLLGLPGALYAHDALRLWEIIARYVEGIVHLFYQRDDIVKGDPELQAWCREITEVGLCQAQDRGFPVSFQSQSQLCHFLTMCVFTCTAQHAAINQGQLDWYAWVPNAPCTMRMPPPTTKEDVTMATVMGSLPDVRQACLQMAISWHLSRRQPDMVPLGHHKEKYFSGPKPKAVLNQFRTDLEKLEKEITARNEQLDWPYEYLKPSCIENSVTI
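Hydroperoxide product was detected by ferrous iron/xylenol orange as the 573 to 405 nm absorbance ratio. Arachidonic acid at 40 uM (final) was turned over for 30 min at room temperature by 150 nM human 12hLO, pH 7.0 Hepes buffer, after 15 min compound preincubation.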
Hits are given with their value; 0 = inactive; ? = inconclusive; - = no result given; [ ] = dose if it differs, or a comment. Only a selection was taken, and hits are over-represented in it overall. Unless noted, calls come from the whole dose curve; as a rule, active = well fitted curve in the direction sought with a large enough effect; inconclusive = small, poorly fitted or top-dose-only effect, or another doubt; inactive = no such curve, though single readings can be large; an effect the other way counts as inactive or inconclusive.

SMILES	HT1080-NT tox	IL-1B inflam inh	TDP1 cell noCPT	HT1080 IDH1KD tx	TDP1 cell CPT	ALOX12 inh
Cc1ccccc1NC(=O)COC(=O)c1ccc(S(C)(=O)=O)c([N+](=O)[O-])c1	?	-96	4µM	10µM	2.5µM	0
COc1cccc(C(=O)Oc2ccc3ccccc3c2)c1	-	-	-	-	-	0
Cc1oc2ncn(CC(C)C)c(=O)c2c1C(=O)NCCc1ccccc1	-	-	16µM	-	?	0
S=C1NC[C@H](CC2CCCCC2)N1CCc1cccc2ccccc12	0	0	?	0	?	25.1µM
Cc1ccc(OCn2ccc(C(=O)N3CCN(Cc4ccccc4F)CC3)n2)c(C)c1	-	-	-	-	-	0
CCc1ccc(NC(=O)Cn2nc(Cc3ccncc3)c3ccccc3c2=O)cc1	-	-	-	-	-	0
COc1ccc(Cl)cc1NS(=O)(=O)c1ccc(OC)c(OC)c1	0	0	0	0	0	0
O=C(CSc1ccccc1)Nc1ccc(Cl)c(S(=O)(=O)N2CCOCC2)c1	0	0	0	0	0	0
Cc1ccc(OCc2nc3c4c(ncn3n2)Oc2cc(O)ccc2C4c2ccccc2)cc1 (stereo not drawn)	-	-	-	-	-	0
CC(NCCC(c1ccccc1)c1ccccc1)c1ccccc1 (stereo not drawn)	?	?	5.2µM	?	6.5µM	?
Clc1ccc2nc(CN3CCCCC3)cn2c1	0	0	0	0	?	0
Oc1ccccc1-c1nc2ccccc2s1	-	-	-	-	-	0
C/C(=N\NC(=O)C(=O)Nc1ccc(C)cc1)c1ccncc1	0	0	9.2µM	0	?	0
Cc1cccc(-n2c(Cc3ccccc3)nnc2SCc2nc(-c3cccs3)no2)c1	-	-	?	-	?	0
CCCCCn1c(CN2CCN(c3ccc(OC)cc3)CC2)nc2c1c(=O)[nH]c(=O)n2C	-	-	23µM	-	?	0
O=C(COc1ccc([N+](=O)[O-])cc1)Nc1ccc2oc(-c3ccc(F)cc3)nc2c1	-	-	-	-	-	7.9µM
Clc1ncnc2scc(C3COc4ccccc4O3)c12 (stereo not drawn)	0	-55	16µM	0	?	0
Cc1ccc(C=O)n1-c1ccncc1	-	-	-	-	-	0
O=S(=O)(NC[C@H]1OC[C@@H](NCc2ccc(F)cc2)[C@@H]1O)c1ccccc1	-	-	-	-	-	0
COc1ccc(C(=O)Nc2ccc(N3CCN(C)CC3)cc2)cc1OC	0	-81	0	0	0	0
CC(=O)Nc1cc(-c2ccc(N)nc2)cn2c(-c3cccc(C(F)(F)F)c3)cnc12	?	0	15µM	?	?	?
CCOc1ccc(-c2cc(N3C(=O)Nc4ccccc4N3O)n[nH]2)cc1	16µM	0	0	21µM	0	0
C=C1C(=O)[C@@]23[C@H](O)C[C@@H]4C(C)(C)CC[C@H](O)[C@@]4(C)[C@@H]2CC[C@@H]1[C@H]3O	15µM	?	0.82µM	13µM	1µM	0
COc1cc(C(=O)O)ccc1OCc1ccccc1	-	-	-	-	-	0
c1ccc(-n2cc(CN3CCCCC3c3ccccn3)nn2)cc1 (stereo not drawn)	-	-	-	-	-	20µM
SMILES	HT1080-NT tox	IL-1B inflam inh	TDP1 cell noCPT	HT1080 IDH1KD tx	TDP1 cell CPT	ALOX12 inh
C#CCN(C[C@H]1[C@H](OC(=O)NCc2ccccc2F)[C@H](OC(=O)NCc2ccccc2F)C[C@@H](C(=O)OC)[C@H]1C(=O)OC)S(=O)(=O)c1ccc(C)cc1	0	0	6.5µM	0	4.6µM	0
NC(=NCc1ccccc1)NC(=O)c1nc(Cl)c(N)nc1N	?	-61	23µM	?	10µM	?
Cn1cccc1/C=N/N1CCN(Cc2ccccc2Cl)CC1	0	0	2.6µM	0	0	0
CCOc1ccc(CCNC(=O)c2cccc(S(=O)(=O)N3CCOCC3)c2)cc1OCC	0	0	0	0	0	0
CC1=C(N2CCOCC2)CCC1=O	0	0	0	0	0	?
Cc1nc(-c2ccc(F)cc2)n(Cc2cccc(C#N)c2)c(=O)c1CCO	-	-	-	-	-	0
Fc1ccc(-c2nc(COc3ccccc3F)co2)cc1	-	-	-	-	-	0
OCCN1CCN(CCCN2c3ccccc3C=Cc3ccccc32)CC1	-	-	6µM	-	8.4µM	?
CC1(C(=O)O)CC(C)(C(=O)O)CC(C)(C(=O)O)C1 (stereo not drawn)	0	0	0	0	0	0
CCOC(=O)Cc1csc(NC(=O)c2cc(C)c(C)s2)n1	0	0	23.1µM	0	?	?
Cc1cccc2c1NC(=O)C2=O	0	0	0	0	?	0
COc1cc(NC(=O)c2nn(-c3ccc(F)cc3)c(=O)n(C)c2=O)cc(OC)c1OC	-	-	10µM	-	15µM	?
CN(C)Cc1nc(SCC(=O)Nc2ccc(I)cc2)c2ccccc2n1	-	-	-	-	-	0
CCN(CC)C(=O)C[C@@H]1c2nc(NC(=O)c3ccc(OC)cc3)sc2C[C@@H]2[C@](C)(CO)[C@H](O)CC[C@]21C	-	-	-	-	-	0
CCOC(=O)[C@]12CCCC=C1N(Cc1ccc(Cl)cc1Cl)C(=O)[C@H](CC(=O)NCc1cccc(C(F)(F)F)c1)C2	32.6µM	-55.2	18.4µM	?	14.6µM	0
Cc1cc(F)ccc1NCc1ccccc1-c1nnc(-c2ccccc2Cl)o1	-	-	20.6µM	-	?	0
COc1ccc(C2=CN(Cc3ccccc3)C(c3ccccc3)CC2=O)cc1 (stereo not drawn)	?	0	?	?	?	?
CCOC(=O)c1ccc(-n2c(N)c(C(=O)OC)c3nc4ccccc4nc32)cc1	-	-	7.3µM	-	5.8µM	0
O=C(CNc1cc(S(=O)(=O)N2CCOCC2)ccc1N1CCCC1)Nc1ccc(Cl)cc1F	0	?	13µM	0	?	?
Cc1ccccc1C(C)NC(=O)CCC(=O)c1ccc2c(c1)CCC2 (stereo not drawn)	-	-	-	-	-	0
